This is part of a sample that, as a whole, favours compounds with a hit. Of some 83,000 tested, about 20% had one in any assay.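 How to read the values: 0–100, growth inhibition (40 = 60% inhibited); 0, no net growth; -100 to 0, cell death (-40 = 40% of starting cells died; -100 = all dead).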 Unmarked numbers belong to inactive results. The source made the active and inactive calls. How the source made its calls: active means growth percent below 10; inactive means the rest.
How the values were obtained:
Assay in all cases: NCI-60 one-dose screen, 48 h (100 = growth as untreated, 0 = no growth, -100 = all killed)
Conditions in all cases: 10 µM
[1] = system: SK-MEL-2 melanoma
[2] = system: EKVX NSCLC
[3] = system: SN12C renal
[4] = system: UO-31 renal
[5] = system: TK-10 renal
[6] = system: ACHN renal
[7] = system: A498 renal
[8] = system: CCRF-CEM leukemia
[9] = system: MOLT-4 leukemia
[10] = system: CAKI-1 renal

Row | SMILES | growth [1] | growth [2] | growth [3] | growth [4] | growth [5] | growth [6] | growth [7] | growth [8] | growth [9] | growth [10] [%]
1 | Cc1ccc(NCCN(C)CC(C)O)c2c(=O)c3ccccc3sc12 (stereo not given) | 90.6% | 86.4% | 49.6% | 41.5% | 45% | 29.5% | 68.4% | 31.3% | 2.58% (active) | 
2 | N#CC1=C(N)Oc2cc(N)ccc2C1c1cccnc1 (stereo not given) | 97.4% | 96.5% | 98.5% | 84.8% | 119% | 96.7% | 93.5% |  | 89.6% | 
3 | CCOC(=O)c1cc(C(=O)c2ccc(OC)c(OC)c2)n2ccncc12 | 96% | 106% | 102% | 71.3% | 123% | 88.1% | 94.6% | 101% | 94.2% | 
4 | Cc1cc(SCc2ccccc2)nc(N)n1 | 119% | 96.7% | 92.5% | 98.1% | 107% |  | 89.4% | 88.1% | 98.5% | 112
5 | COc1ccc2nc(-c3ccc(Cl)cc3)cc(-c3nnc(SC/C(=N\O)c4ccccc4)n3-c3ccccc3)c2c1 | 89.9% | 96.2% | 95.8% | 78.2% | 111% | 90.2% | 96.3% | 59.3% | 47.5% | 
6 | CC(C)CCN(CCC(C)C)CC(=O)Nc1ccc(S(=O)(=O)c2ccc(NC(=O)CN(CCC(C)C)CCC(C)C)cc2)cc1 | 65.4% | 83.1% | 74.6% | 63.3% | 96.4% | 69.7% | 97.1% | 2% (active) | 2.75% (active) | 
7 | CN1CCN(CC(=O)Nc2cccc(-n3cc(-c4ccncc4)c(-c4ccc(Cl)c(O)c4)n3)c2)CC1 | 28.2% | 63.6% | 64.9% | 50.2% | 103% | 44.7% | 35.6% | 23.9% | 26.4% | 
8 | O=C(Nc1nc(-c2ccccc2)nc2c1sc(=S)n2-c1ccccc1)C(F)(F)F | 104% | 97.2% | 95.3% | 81.2% | 117% | 91.3% | 80.4% | 80.8% | 77.2% | 
9 | CC(CN(C)C)Oc1ccccc1NC1=C(Cl)C(=O)C(Nc2ccccc2OC(C)CN(C)C)=C(Cl)C1=O (stereo not given) | -61.2% (active) | -71.7% (active) | -96% (active) | -99.9% (active) | -97.8% (active) | -98.4% (active) | 26.4% | -1.98% (active) | -30.8% (active) | 
10 | NC(N)=N/N=C(\c1ccccc1)C(O)c1ccccc1 (stereo not given) | 101% | 103% | 99.6% | 81.1% | 94.2% | 109% |  | 92.7% | 99.9% | 
11 | O=C(NCCNC(=O)c1ccc(F)cc1)Nc1ccc(-n2cc(-c3ccncc3)c(-c3ccc(Cl)c(O)c3)n2)cc1 | -11.4% (active) | 11.8% | 31.5% | 16.9% | 12.3% | 9.32% (active) | -24.2% (active) | 7.35% (active) | 8.22% (active) | 
12 | C=C(C)[C@@H]1CC[C@]2(COCCC#N)CC[C@]3(C)[C@H](CC[C@@H]4[C@@]5(C)Cc6c([nH]c7ccccc67)C(C)(C)[C@@H]5CC[C@]43C)[C@@H]12 | 110% | 116% | 98.7% | 94.2% | 100% | 95.2% | 106% |  | 86.1% | 
13 | COc1cc(C)ccc1Oc1nc(Nc2ccc(N3CCOCC3)cc2)ncc1NC(=O)Nc1cc(C(F)(F)F)cc(C(F)(F)F)c1 | 88.6% | 80.7% | 58.1% | 67.5% | 51.1% | 24.4% | 67.8% | 41.9% | 19.2% | 
14 | C1CN(CC2CCC(CN3CCOCC3)O2)CCO1 (stereo not given) | 107% | 100% | 106% | 93.6% | 95.8% | 38.9% | 117% | 50.4% | 68.2% | 
15 | Nc1ncnc2c1ncn2C1(CO)OCC(O)C(O)C1O (stereo not given) | 93.5% | 100% | 103% | 87.9% | 87.3% | 107% | 108% | 101% | 105% | 
16 | CCOC(=O)c1cc(C(=O)c2cc(OC)c(OC)c(OC)c2)n2ccc(-c3cc[n+](CC(=O)c4cc(OC)c(OC)c(OC)c4)cc3)cc12 | 101% | 107% | 84.6% | 66.1% | 13.5% | 90.7% | 80.4% | -15% (active) | -9.13% (active) | 
17 | NNC(=O)Oc1c(Cl)cc(Cl)cc1[N+](=O)[O-] | 103% | 105% | 111% | 87.4% | 94.1% | 106% | 118% | 100% | 97.6% | 
18 | O=C(CSc1nnc(-c2ccc(Cl)cc2)o1)Nc1ccc(C(=O)/C=C/c2ccc(Cl)cc2)cc1 | 101% | 129% | 95.9% | 69.4% | 118% | 114% | 94.7% |  | 92.6% | 
19 | O=C(N/N=C/c1ccc(Cl)cc1)c1ccccc1Nc1cccc(C(F)(F)F)c1 | 70.6% | 66.6% | 91.3% | 40.8% |  | 102% | -13.2% (active) | 69.7% | 74.2% | 86
20 | O=C(/C=C/C=C/c1c(C2CC2)nc2ccccc2c1-c1ccc(F)cc1)c1cccs1 | -76.5% (active) | 49.3% | 38.1% | -43.8% (active) | 22.4% | -42.6% (active) | -21.7% (active) |  | 8.46% (active) | 
21 | S=c1cnc2ccccc2[nH]1 | 95.6% | 107% | 104% | 76.6% | 112% | 101% | 99% | 103% | 91.7% | 
22 | CCN(CC)CCOc1cccc2c1C(=O)c1cccc(OCCN(CC)CC)c1C2=O | 32.1% | 53.6% | 27.5% | 41% | 47.4% | 17.7% | 63% | 22.3% | 8.32% (active) | 
23 | CC(=O)[C@H]1CC[C@]2(C)[C@@H]1CC[C@@H]1[C@@]3(C)CC(CCC#N)(CCC#N)C(=O)C(C)(C)[C@@H]3CC[C@]12C | 102% | 91.8% | 91.8% | 82% | 104% | 95.2% | 88.9% |  | 96.3% | 
24 | Fc1ccc2[nH]cc(-c3nc(-c4ccsc4)cs3)c2c1 | 87.9% | 57.1% | 92.5% | 74.4% | 133% | 93.6% |  |  | 78% | 
25 | CN(C)CCCOc1ccccc1NC1=C(Cl)C(=O)C(Nc2ccccc2OCCCN(C)C)=C(Cl)C1=O | -63.8% (active) | -82% (active) | -86.7% (active) | -99% (active) | -98.3% (active) | -98% (active) | 65.1% | -16.5% (active) | -33.8% (active) | 
26 | N#CCc1csc(Cc2ccccc2)n1 | 101% | 105% | 101% | 88.7% | 89.9% | 109% | 103% | 94.2% | 101% | 
27 | COc1cc(NC(=O)Nc2cnc(Nc3ccc(N4CCOCC4)cc3)nc2Oc2cccc(OC)c2)cc(OC)c1 | 40% | 66.5% | 43.3% | 6.12% (active) | 54.7% | 32.8% | 39.1% |  | 61.3% | 
28 | CCc1ccc(-c2ccc(-n3nc(C)c4c(N)nc(Cc5ccccc5)nc43)cc2)cc1 | 36% | 83.8% | 71.1% | 59.2% | 75% | 35.5% | 73.4% |  | 55.7% | 
29 | CCOC(=O)c1cc(C(=O)c2cc(OC)cc(OC)c2)n2ncc3ccccc3c12 | 15.4% | 61.5% | 39.9% | 19% | -8.97% (active) | 2.48% (active) | 16.5% | 23.5% | 29% | 
30 | CCOC(=O)c1cc(C(=O)c2ccc(OC)c(OC)c2)n2c1ccc1ccc3cccnc3c12 | 19% | 78.6% | 62.1% | 44% | 70.5% | 47.4% | -5.4% (active) | 19.9% | 33.8% | 
